# PubChem BioAssay (EPA / NIEHS)
# Where “and” joins values, the source holds several entries; their conditions need not be identical. Equal entries are not always repeated. Results filed as inconclusive are left out. Some structures have more than one record in an assay (separate samples or runs), and their calls can disagree. Calls of active or inactive are those of the source. The calls were made as follows: active = hit-call score of the fitted dose curve at least 0.9, where 1 is the maximum; inconclusive = response in the unintended direction; inactive = score below 0.9.
# Experiments:
# [1] = target: human Adrenergic, Alpha 2c Receptor (Adra2C), ADRA2C (gene 152) (UniProt P18825); experiment: NVS_GPCR_hAdra2C: NovaScreen (NVS) G Protein-Coupled Receptor Assay for human Adrenergic, Alpha 2c Receptor (Adra2C) (AID 2283259)
# Outline: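 Screened first in duplicate at 25 uM, with actives then run as concentration series. Membranes from Sf9 cells were exposed for 1 h, and displacement of radioligand was counted after filtration, using DMSO as baseline.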
# [2] = target: Type-1 angiotensin II receptor (Homo sapiens) (UniProt P30556); experiment: NVS_GPCR_hAT1: NovaScreen (NVS) G Protein-Coupled Receptor Assay for human Angiotensin II receptor type 1 (AT1) (AID 2283263)
# Outline: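 Hits from a 25 uM duplicate screen (threshold e.g. 30% inhibition) were run in concentration-response with 50 uM top concentration. Displacement of specific radioligand from KAN-TS membrane preparations measured after 3 h by filter scintillation, DMSO as baseline.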
# [3] = target: human Dopamine Receptor D2 (DRD2), DRD2 (gene 1813) (UniProt P14416); experiment: NVS_GPCR_hDRD2s: NovaScreen (NVS) G Protein-Coupled Receptor Assay for human Dopamine Receptor D2 (DRD2) (AID 2283266)
# Outline: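 Test compound (25 uM, duplicate in the primary screen; concentration series at follow-up) competed with radioligand for human DRD2 in CHO-derived membrane protein. Filter-based scintillation counting was done 1.5 hours after dosing, with loss of signal analysed against DMSO.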
# [4] = target: human Leukotriene B4 Receptor 1 (LTB4-BLT1), LTB4R (gene 1241) (UniProt Q15722); experiment: NVS_GPCR_hLTB4_BLT1: NovaScreen (NVS) G Protein-Coupled Receptor Assay for human Leukotriene B4 Receptor 1 (LTB4-BLT1) (AID 2283271)
# Outline: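 Cell-free human neutrophil receptor preparation, 1 h exposure, radioligand binding read by filter scintillation counting. Single 25 uM duplicate screen, then concentration series topping at 50 uM; binding loss scored against DMSO baseline.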
# [5] = target: Neuropeptide Y receptor type 2 (Homo sapiens) (UniProt P49146); experiment: NVS_GPCR_hNPY2: NovaScreen (NVS) G Protein-Coupled Receptor Assay for human Neuropeptide Receptor Y2 (NPY2) (AID 2283277)
# Outline: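 Chemicals were first tested in duplicate at 25 uM, then actives in singleton concentration series to 50 uM. Tracer binding to SK-N-MC-derived protein measured cell-free after 1 h via filter scintillation; signal loss relative to DMSO.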
# [6] = target: human Neurokinin, NK2 Receptor, TACR2 (gene 6865) (UniProt P21452); experiment: NVS_GPCR_hNK2: NovaScreen (NVS) G Protein-Coupled Receptor Assay for human Neurokinin, NK2 Receptor (AID 2283278);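 also: actives reduce bound radioligand signal relative to DMSO baseline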
# Outline: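 Test chemicals displace a radioligand from receptor prepared from CHO cells in a cell-free format, read after 4 hours by scintillation counting on filters. Screening starts at 25 uM in duplicate, and active chemicals then go to concentration series.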
# [7] = target: human Opioid Receptor Delta 1 (Opiate D1), OPRD1 (gene 4985) (UniProt P41143); experiment: NVS_GPCR_hOpiate_D1: NovaScreen (NVS) G Protein-Coupled Receptor Assay for human Opioid Receptor Delta 1 (Opiate D1) (AID 2283280)
# Outline: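 Membrane preparations from CHO cells bearing the human receptor were incubated 1 h with test chemical, and bound radioligand was counted after filtration. Actives from 25 uM duplicate screening were retested in concentration-response.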
# [8] = target: human Endothelin Receptor Type B (ETB), EDNRB (gene 1910) (UniProt P24530); experiment: NVS_GPCR_hETB: NovaScreen (NVS) G Protein-Coupled Receptor Assay for human Endothelin Receptor Type B (ETB) (AID 2283267)
# Outline: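 Filter-based scintillation readout of radioligand displacement, 4 h, using membranes from human astrocytoma cells. Actives from a 25 uM duplicate screen were retested in concentration-response (top 50 uM) relative to DMSO baseline.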
# [9] = target: D(1A) dopamine receptor (Homo sapiens) (UniProt P21728); experiment: NVS_GPCR_hDRD1: NovaScreen (NVS) G Protein-Coupled Receptor Assay for human Dopamine Receptor D1 (DRD1) (AID 2283269)
# Outline: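 Extracted HEK293 DRD1 is incubated 1 h with compound and a tritiated or iodinated radioligand, then filtered and counted. Screening runs 25 uM in duplicate with on-plate positive and negative controls.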
# [10] = target: human Adrenergic, Alpha 2A Receptor (Adra2A), ADRA2A (gene 150) (UniProt P08913); experiment: NVS_GPCR_hAdra2A: NovaScreen (NVS) G Protein-Coupled Receptor Assay for human Adrenergic, Alpha 2A Receptor (Adra2A) (AID 2283257)
# Outline: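 Displacement of a specific radioligand from HT29 membrane protein was counted by filter scintillation after 1 h. Compounds were screened in duplicate at 25 uM, and actives were retested in concentration series. Fitting was positive-direction against DMSO.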
# [11] = target: Muscarinic acetylcholine receptor M1 (Homo sapiens) (UniProt P11229); experiment: NVS_GPCR_hM1: NovaScreen (NVS) G Protein-Coupled Receptor Assay for human Muscarinic, M1 Receptor (AID 2283270)
# Outline: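 Actives from a duplicate 25 uM single-point screen were retested in concentration series. Binding measured as displacement of a radioligand from CHO-derived receptor preparation, 1 h incubation, filtration and scintillation counting, analysed as signal loss against DMSO.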
# [12] = target: human Adrenergic, Beta 1 Receptor (Adrb1), ADRB1 (gene 153) (UniProt P08588); experiment: NVS_GPCR_hAdrb1: NovaScreen (NVS) G Protein-Coupled Receptor Assay for human Adrenergic, Beta 1 Receptor (Adrb1) (AID 2283258)
# Outline: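 Membranes/protein extracted from human neuroepithelioma cells, radioligand competition binding read by filtration and scintillation 2 h post-dose. Single 25 uM duplicate screen, then concentration-response follow-up; DMSO as negative control.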
# [13] = target: human Dopamine Receptor D4.4 (DRD4.4), DRD4 (gene 1815) (UniProt P21917); experiment: NVS_GPCR_hDRD4.4: NovaScreen (NVS) G Protein-Coupled Receptor Assay for human Dopamine Receptor D4.4 (DRD4.4) (AID 2283264)
# Outline: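 Filter-binding assay with a tritiated or iodinated ligand, cell-free receptor prepared from CHO, 1 hour. Loss of bound radioactivity versus DMSO; single 25 uM duplicate screen, then concentration-response for actives.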
# [14] = target: human Endothelin Receptor Type A (ETA), EDNRA (gene 1909) (UniProt P25101); experiment: NVS_GPCR_hETA: NovaScreen (NVS) G Protein-Coupled Receptor Assay for human Endothelin Receptor Type A (ETA) (AID 2283265)
# Outline: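 Binding of radioligand to membrane protein extracted from SH-SY5Y cells was read by filtration and scintillation after 3 h. Compounds were screened at 25 uM in duplicate, with hits followed up in singleton concentration series to 50 uM.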
# [15] = target: human Muscarinic, M4 Receptor, CHRM4 (gene 1132) (UniProt P08173); experiment: NVS_GPCR_hM4: NovaScreen (NVS) G Protein-Coupled Receptor Assay for human Muscarinic, M4 Receptor (AID 2283274)
# Outline: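 Filter-based scintillation counting of radioligand bound to CHO-expressed human M4 preparations after 1 h; loss of signal fitted versus DMSO. Initial duplicate testing at 25 uM, concentration-response follow-up for actives.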
# [16] = target: Beta-2 adrenergic receptor (Homo sapiens) (UniProt P07550); experiment: NVS_GPCR_hAdrb2: NovaScreen (NVS) G Protein-Coupled Receptor Assay for human Adrenergic, Beta 2 Receptor (Adrb2) (AID 2283261)
# Outline: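 Compounds screened in duplicate at 25 uM, then actives in concentration series. Human beta-2 receptor from CHO material, cell-free; radioligand displacement after 1 h measured by filtration and scintillation against DMSO baseline.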
# [17] = target: Muscarinic acetylcholine receptor M3 (Homo sapiens) (UniProt P20309); experiment: NVS_GPCR_hM3: NovaScreen (NVS) G Protein-Coupled Receptor Assay for human Muscarinic, M3 Receptor (AID 2283272)
# Outline: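 Radioligand displacement binding on human M3 receptor in CHO-derived membranes, 1 h incubation, filter-based scintillation counting. Primary screen in duplicate at 25 uM; actives followed up in concentration series; loss of signal versus DMSO.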
# [18] = target: Muscarinic acetylcholine receptor M2 (Homo sapiens) (UniProt P08172); experiment: NVS_GPCR_hM2: NovaScreen (NVS) G Protein-Coupled Receptor Assay for human Muscarinic, M2 Receptor (AID 2283273)
# Outline: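 Radioligand competition binding, cell-free, receptor from CHO; 1 h incubation; scintillation detection. Primary testing at 25 uM in duplicate.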
# human Adrenergic, Alpha 2c Receptor (Adra2C), ADRA2C (gene 152), sequence (P18825 whole entry, looked up): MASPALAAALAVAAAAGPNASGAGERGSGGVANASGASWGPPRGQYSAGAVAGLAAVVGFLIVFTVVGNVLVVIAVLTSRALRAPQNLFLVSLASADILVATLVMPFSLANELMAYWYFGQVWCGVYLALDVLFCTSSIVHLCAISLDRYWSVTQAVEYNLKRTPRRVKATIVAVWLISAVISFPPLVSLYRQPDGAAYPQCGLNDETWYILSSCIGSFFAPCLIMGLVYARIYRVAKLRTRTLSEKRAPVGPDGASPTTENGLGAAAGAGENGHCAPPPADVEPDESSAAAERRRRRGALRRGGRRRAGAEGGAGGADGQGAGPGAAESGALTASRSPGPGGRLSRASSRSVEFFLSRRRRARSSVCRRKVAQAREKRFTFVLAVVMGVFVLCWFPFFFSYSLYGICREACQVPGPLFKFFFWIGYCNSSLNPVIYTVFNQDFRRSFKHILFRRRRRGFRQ
# Muscarinic acetylcholine receptor M1 (Homo sapiens), sequence (P11229 whole entry, looked up): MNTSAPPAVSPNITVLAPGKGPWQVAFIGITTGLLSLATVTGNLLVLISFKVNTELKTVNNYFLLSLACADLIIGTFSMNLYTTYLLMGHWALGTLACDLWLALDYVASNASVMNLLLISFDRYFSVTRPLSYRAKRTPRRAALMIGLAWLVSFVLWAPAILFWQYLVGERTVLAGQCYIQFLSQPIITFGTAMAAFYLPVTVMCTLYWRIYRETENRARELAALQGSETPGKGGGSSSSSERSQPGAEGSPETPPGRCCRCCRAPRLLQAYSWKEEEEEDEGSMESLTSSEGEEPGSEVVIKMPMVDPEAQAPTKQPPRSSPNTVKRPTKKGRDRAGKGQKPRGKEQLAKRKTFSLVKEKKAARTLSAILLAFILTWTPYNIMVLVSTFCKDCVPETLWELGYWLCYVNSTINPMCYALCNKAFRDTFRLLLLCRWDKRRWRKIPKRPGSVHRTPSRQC
# human Leukotriene B4 Receptor 1 (LTB4-BLT1), LTB4R (gene 1241), sequence (Q15722 whole entry, looked up): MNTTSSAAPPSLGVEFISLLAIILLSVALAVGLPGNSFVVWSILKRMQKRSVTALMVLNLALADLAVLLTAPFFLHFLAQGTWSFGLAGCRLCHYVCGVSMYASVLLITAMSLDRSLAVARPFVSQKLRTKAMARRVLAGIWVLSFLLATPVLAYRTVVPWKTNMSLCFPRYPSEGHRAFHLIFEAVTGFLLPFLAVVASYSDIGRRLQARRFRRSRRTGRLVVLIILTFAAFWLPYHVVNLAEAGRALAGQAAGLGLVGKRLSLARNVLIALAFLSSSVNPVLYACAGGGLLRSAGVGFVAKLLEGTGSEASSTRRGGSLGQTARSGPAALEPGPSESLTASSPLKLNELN
# Type-1 angiotensin II receptor (Homo sapiens), sequence (P30556 whole entry, looked up): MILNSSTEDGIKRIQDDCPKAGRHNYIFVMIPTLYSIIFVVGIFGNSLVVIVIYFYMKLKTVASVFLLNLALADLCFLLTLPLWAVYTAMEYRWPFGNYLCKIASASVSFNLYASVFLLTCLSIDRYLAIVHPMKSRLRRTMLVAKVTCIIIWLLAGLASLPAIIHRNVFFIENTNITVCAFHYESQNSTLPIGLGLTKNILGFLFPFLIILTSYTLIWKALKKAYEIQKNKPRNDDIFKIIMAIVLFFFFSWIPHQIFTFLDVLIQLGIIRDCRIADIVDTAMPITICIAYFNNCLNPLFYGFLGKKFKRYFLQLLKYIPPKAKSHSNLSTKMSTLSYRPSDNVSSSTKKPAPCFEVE
# human Adrenergic, Beta 1 Receptor (Adrb1), ADRB1 (gene 153), sequence (P08588 whole entry, looked up): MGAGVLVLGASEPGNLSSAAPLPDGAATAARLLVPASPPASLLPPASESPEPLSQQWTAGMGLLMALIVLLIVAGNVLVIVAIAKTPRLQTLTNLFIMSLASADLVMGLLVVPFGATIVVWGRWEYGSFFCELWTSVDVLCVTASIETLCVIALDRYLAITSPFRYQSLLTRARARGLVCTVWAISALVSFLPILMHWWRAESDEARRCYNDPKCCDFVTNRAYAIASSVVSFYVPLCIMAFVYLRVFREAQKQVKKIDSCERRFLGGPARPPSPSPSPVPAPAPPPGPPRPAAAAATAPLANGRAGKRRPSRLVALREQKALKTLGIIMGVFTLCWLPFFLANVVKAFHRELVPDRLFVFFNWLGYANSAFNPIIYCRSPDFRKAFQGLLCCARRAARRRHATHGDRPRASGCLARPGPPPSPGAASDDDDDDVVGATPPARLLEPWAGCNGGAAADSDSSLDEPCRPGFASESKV
# human Neurokinin, NK2 Receptor, TACR2 (gene 6865), sequence (P21452 whole entry, looked up): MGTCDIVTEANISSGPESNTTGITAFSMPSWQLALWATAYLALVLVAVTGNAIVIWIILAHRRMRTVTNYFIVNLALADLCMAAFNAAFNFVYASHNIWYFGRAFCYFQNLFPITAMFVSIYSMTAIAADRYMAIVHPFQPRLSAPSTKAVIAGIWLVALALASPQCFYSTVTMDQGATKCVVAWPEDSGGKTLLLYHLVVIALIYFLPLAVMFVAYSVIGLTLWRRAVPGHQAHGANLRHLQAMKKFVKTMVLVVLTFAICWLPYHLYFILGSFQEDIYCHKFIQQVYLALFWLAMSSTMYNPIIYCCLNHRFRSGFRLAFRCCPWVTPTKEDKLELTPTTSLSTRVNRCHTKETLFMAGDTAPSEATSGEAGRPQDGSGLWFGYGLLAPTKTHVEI
# human Opioid Receptor Delta 1 (Opiate D1), OPRD1 (gene 4985), sequence (P41143 whole entry, looked up): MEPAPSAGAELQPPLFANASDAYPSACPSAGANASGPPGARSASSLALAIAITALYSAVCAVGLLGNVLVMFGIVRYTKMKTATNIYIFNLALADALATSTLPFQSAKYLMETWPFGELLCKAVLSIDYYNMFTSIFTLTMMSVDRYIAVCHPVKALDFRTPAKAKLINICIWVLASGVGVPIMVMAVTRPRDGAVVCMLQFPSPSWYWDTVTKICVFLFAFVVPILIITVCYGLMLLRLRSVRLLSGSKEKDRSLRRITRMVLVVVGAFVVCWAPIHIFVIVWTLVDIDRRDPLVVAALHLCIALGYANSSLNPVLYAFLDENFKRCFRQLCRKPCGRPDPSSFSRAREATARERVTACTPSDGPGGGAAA
# human Adrenergic, Alpha 2A Receptor (Adra2A), ADRA2A (gene 150), sequence (P08913 whole entry, looked up): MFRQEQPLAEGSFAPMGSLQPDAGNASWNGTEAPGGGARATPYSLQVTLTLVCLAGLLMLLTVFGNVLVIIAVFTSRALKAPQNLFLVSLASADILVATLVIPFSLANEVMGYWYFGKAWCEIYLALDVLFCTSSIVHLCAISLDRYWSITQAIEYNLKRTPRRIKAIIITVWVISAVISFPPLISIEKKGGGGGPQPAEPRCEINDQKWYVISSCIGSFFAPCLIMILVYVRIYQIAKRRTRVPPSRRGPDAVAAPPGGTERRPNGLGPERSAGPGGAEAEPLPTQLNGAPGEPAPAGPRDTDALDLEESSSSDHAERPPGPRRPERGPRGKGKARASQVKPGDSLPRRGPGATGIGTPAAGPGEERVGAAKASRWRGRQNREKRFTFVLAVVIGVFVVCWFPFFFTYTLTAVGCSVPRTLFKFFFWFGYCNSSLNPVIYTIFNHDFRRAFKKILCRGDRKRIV
# human Dopamine Receptor D4.4 (DRD4.4), DRD4 (gene 1815), sequence (P21917 whole entry, looked up): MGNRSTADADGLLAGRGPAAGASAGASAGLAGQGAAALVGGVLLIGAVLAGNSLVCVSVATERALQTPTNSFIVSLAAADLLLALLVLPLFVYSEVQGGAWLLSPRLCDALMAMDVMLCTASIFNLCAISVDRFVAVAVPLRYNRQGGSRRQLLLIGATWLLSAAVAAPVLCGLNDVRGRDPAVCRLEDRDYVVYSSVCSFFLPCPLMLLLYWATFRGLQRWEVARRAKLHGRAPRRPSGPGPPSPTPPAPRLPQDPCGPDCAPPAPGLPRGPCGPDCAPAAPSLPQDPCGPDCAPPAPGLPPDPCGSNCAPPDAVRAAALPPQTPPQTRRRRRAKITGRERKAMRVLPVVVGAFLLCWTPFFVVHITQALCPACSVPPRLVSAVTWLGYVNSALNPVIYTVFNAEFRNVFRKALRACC
# Neuropeptide Y receptor type 2 (Homo sapiens), sequence (P49146 whole entry, looked up): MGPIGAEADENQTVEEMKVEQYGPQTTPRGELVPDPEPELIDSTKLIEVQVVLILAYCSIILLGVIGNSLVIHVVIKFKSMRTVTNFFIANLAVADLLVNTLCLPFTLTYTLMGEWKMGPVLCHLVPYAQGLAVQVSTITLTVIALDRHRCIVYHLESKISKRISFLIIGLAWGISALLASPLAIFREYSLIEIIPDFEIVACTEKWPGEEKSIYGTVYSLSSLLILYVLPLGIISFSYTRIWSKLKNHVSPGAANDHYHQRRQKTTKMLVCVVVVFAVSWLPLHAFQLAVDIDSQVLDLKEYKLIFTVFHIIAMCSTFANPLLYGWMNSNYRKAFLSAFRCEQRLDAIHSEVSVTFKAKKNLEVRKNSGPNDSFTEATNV
# human Muscarinic, M4 Receptor, CHRM4 (gene 1132), sequence (P08173 whole entry, looked up): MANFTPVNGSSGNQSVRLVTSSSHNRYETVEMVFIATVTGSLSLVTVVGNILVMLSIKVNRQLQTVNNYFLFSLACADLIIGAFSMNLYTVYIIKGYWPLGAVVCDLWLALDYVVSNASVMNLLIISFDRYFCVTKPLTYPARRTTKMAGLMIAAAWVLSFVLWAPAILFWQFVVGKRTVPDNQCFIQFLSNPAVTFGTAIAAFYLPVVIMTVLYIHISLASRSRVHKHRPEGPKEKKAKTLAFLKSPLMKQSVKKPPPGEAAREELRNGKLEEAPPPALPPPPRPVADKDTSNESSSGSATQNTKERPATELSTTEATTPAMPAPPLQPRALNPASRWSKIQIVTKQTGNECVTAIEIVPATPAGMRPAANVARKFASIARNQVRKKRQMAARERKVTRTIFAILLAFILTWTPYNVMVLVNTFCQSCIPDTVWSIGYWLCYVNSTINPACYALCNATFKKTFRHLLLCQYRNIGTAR
structure (smiles),measurement,setting,value
O=C(O)C(F)(F)C(F)(F)C(F)(F)C(F)(F)C(F)(F)C(F)(F)C(F)(F)F,outcome,[1],inactive
same,outcome,[2],inactive
same,outcome,[3],inactive
same,AC50,[4],35.2 µM (active)
same,outcome,[5],inactive
same,outcome,[6],inactive
same,outcome,[7],inactive
O=C1c2ccccc2C(=O)N1SC(Cl)(Cl)Cl,outcome,[8],inactive
same,AC50,[9],13.3 µM (active)
N#Cc1c(Cl)c(Cl)c(Cl)c(C#N)c1Cl,outcome,[2],inactive
same,AC50,[9],15.5 µM (active)
CCCN(CCC)c1c([N+](=O)[O-])cc(C(F)(F)F)cc1[N+](=O)[O-],outcome,[10],inactive
O=C(O)CCCOc1ccc(Cl)cc1Cl,outcome,[11],inactive
CCOC1Oc2ccc(OS(C)(=O)=O)cc2C1(C)C (centres undefined),outcome,[5],inactive
O=S(=O)(O)C(F)(F)C(F)(F)C(F)(F)C(F)(F)C(F)(F)C(F)(F)C(F)(F)C(F)(F)F,AC50,[12],37 µM (active) and 31.2 µM (active) and 29.9 µM (active)
same,AC50,[2],49.6 µM (active)
same,outcome,[2],inactive
same,AC50,[13],25 µM (active) and 16.3 µM (active) and 24 µM (active)
same,outcome,[13],inactive
same,outcome,[14],inactive
same,AC50,[3],7.24 µM (active)
same,AC50,[4],30.1 µM (active) [middle of 4 runs]
same,outcome,[5],inactive
same,outcome,[6],inactive
same,outcome,[7],inactive
OCCOc1ccccc1,outcome,[10],inactive
CCOCN(C(=O)CCl)c1c(C)cccc1CC,outcome,[2],inactive
same,outcome,[15],inactive
CNC(=O)Oc1cccc(N=CN(C)C)c1,outcome,[13],inactive
CC(C)N(C(=O)COc1nnc(C(F)(F)F)s1)c1ccc(F)cc1,outcome,[11],inactive
COc1nn(CSP(=S)(OC)OC)c(=O)s1,AC50,[16],6.74 µM (active)
[2H]C1([2H])[n+]2ccccc2-c2cccc[n+]2C1([2H])[2H],AC50,[11],12.9 µM (active)
same,AC50,[17],4.96 µM (active)
O=C(Nc1ccccc1)Nc1cnns1,AC50,[1],4.96 µM (active)
CCOc1nc(NC)nc(NC(=O)NS(=O)(=O)c2ccccc2C(=O)OC)n1,outcome,[10],inactive
CCc1ccc(C(=O)NN(C(=O)c2cc(C)cc(C)c2)C(C)(C)C)cc1,outcome,[11],inactive
same,outcome,[4],inactive
same,AC50,[17],0.194 µM (active)
same,AC50,[18],0.152 µM (active)
same,outcome,[15],inactive
CCCN(CCOc1c(Cl)cc(Cl)cc1Cl)C(=O)n1ccnc1,AC50,[1],4.96 µM (active)
same,outcome,[4],inactive
same,outcome,[6],inactive
same,outcome,[7],inactive
